Calls of active or inactive are those of the source.
What was measured:
Albumin (Bos taurus) = Albumin (Bos taurus) (UniProt P02769); test: compounds binding labelled BSA control protein – biochemical, small-molecule microarray, Alexa647 label, 635/667 nm fluorescence, artefact control for SMM control protein annotation, profiling panel (AID 1118); conditions: BSA-A647 binding, fluorescence 635 nm, higher = more signal;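 also: score merges 667 nm emission intensity and signal-to-noise per printed compound spot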
[1] = probe aXIP binding to arrayed compounds – biochemical, NeuroSMM set, 635/667 nm fluorescence, primary screen (AID 1119); conditions: small-molecule microarray, higher = more signal, called active from +8 up or from −8 down;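 also: probe is the protein aXip251-270 applied at 1 µg/mL to compound-printed slides; binding of probe to printed compounds measured as 667 nm fluorescence plus signal to noise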
[2] = probe aNOTCH3 binding on compound microarray – biochemical, small-molecule microarray, 635/667 nm fluorescence, primary screen (AID 1120); conditions: higher = more signal;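 also: probe is a biotin-tagged antibody raised against NOTCH3 rather than NOTCH3 protein; score merges spot fluorescence near 667 nm with spot signal to noise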
[3] = probe aNOTCH2 binding on compound microarray – biochemical, small-molecule microarray, 635/667 nm fluorescence, primary screen (AID 1121); conditions: higher = more signal;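 also: score merges feature fluorescence read at 667 nm with its signal to noise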
[4] = target: Carbonic anhydrase 2 (Homo sapiens) (UniProt P00918); test: compounds binding carbonic anhydrase 2 – biochemical, small-molecule microarray, Alexa647-labelled CAII, profiling panel (AID 1122); conditions: CAII-A647 binding fluorescence, higher = more signal
[5] = COS7 lysate on small-molecule microarray, probe aHis, 635 nm (AID 1123); conditions: COS7 cell lysate, fluorescence, higher = more signal;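 also: z-score combines 667nm fluorescence intensity with signal-to-noise per printed compound spot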
[6] = probe aLAP1 signal on lysate-treated microarray – cell lysate, small-molecule microarray, COS7 lysate, primary screen (AID 1124); conditions: probe aLAP1, fluorescence, higher = more signal;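 also: lysate comes from COS7 cells expressing LAP1 and is applied at 0.3 µg/mL; score merges spot fluorescence near 667 nm with signal-to-noise over triplicate slides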
Sam68 (KHDRBS1) = test: compounds binding KHDRBS1 protein – biochemical, small-molecule microarray, 635 nm fluorescence, primary screen (AID 1125); conditions: higher = more signal;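 also: score merges 667 nm channel intensity with signal to noise over triplicate slides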
[7] = test system: Chordin-like protein 2 (CHRDL2); test: compounds binding chordin-like 2 – biochemical, small-molecule microarray, 635 nm fluorescence, primary screen (AID 1126); conditions: fluorescence 635 nm, higher = more signal;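 also: printed compound slides probed with Chrdl2 protein at 4 µg/mL for 1 h at 4 C; score merges 667 nm emission intensity with signal to noise over three replicate slides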
[8] = target: Concanavalin-A (Canavalia ensiformis) (UniProt P02866); test: compounds binding concanavalin A lectin – biochemical, small-molecule microarray, Alexa647 label, 635 nm, artefact control for SMM control protein annotation, primary screen (AID 1127); conditions: ConA-A647 binding fluorescence, higher = more signal;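 also: z combines 667 nm emission intensity with signal-to-noise across three replicate slides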
Sequence of Concanavalin-A (Canavalia ensiformis) (P02866 whole entry, looked up): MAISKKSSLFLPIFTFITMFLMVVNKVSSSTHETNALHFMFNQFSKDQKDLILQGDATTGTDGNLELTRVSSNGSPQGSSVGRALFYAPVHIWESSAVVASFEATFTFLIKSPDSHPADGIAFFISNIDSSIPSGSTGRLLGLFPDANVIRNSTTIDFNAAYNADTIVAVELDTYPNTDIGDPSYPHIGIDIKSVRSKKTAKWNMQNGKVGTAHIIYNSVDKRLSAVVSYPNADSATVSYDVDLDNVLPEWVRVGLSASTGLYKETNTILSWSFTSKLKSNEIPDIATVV

Sequence of Albumin (Bos taurus) (P02769 whole entry, looked up): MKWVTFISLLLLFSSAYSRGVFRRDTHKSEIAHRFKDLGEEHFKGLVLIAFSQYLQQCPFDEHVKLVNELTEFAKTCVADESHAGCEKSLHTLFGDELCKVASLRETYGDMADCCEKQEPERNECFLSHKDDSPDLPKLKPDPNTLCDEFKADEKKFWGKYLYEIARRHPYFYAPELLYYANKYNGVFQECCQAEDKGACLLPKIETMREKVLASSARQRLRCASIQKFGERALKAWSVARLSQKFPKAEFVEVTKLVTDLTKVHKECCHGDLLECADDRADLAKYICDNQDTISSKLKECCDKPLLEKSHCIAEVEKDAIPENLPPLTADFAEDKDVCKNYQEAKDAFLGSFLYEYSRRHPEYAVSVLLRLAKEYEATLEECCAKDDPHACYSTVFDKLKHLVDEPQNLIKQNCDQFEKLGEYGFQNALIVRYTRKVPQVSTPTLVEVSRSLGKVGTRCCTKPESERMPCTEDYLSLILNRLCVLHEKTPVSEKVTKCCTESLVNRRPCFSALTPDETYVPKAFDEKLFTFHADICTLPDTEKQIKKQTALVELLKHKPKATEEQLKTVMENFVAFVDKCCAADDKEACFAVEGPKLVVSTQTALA

| SMILES | composite z-score (Albumin (Bos taurus)) | composite Z-score [1] | composite z-score [2] | composite z-score [3] | composite z-score [4] | composite z-score [5] | composite z-score [6] | composite z-score (Sam68 (KHDRBS1)) | composite z-score [7] | composite z-score [8] |
| --- | --- | --- | --- | --- | --- | --- | --- | --- | --- | --- |
| Cc1cccc([C@H]2C[C@H]3C(I)=C[C@@H]2C(=O)[C@]32CO2)c1 | -0.883 | 0.694 (inactive) | -0.199 | -0.112 | 0.0705 | -0.55 | 0.466 | -0.5 | 0.645 | -0.478 |
| COCC(=C=CC[C@@H](O)c1cccc(OCCO)c1)CCO | 0.682 | 0.0124 (inactive) | -0.0293 | 0.011 | 0.708 | 0.562 | 1.41 | 0.381 | -0.325 | 0.856 |
| COc1ccc([Si](C)(C)[C@H]2[C@H](CCO)O[C@@]3(C(=O)N(Cc4ccccc4)c4ccc(N5C(=O)c6ccccc6Oc6ccccc65)cc43)[C@@H]2C)cc1 | 0.467 | -0.216 (inactive) | -0.0984 | -0.106 | 0.532 | 1.47 | 0.62 | 0.442 | 0.214 | 0.823 |
| CC1(C)C(=O)C(c2ccccc2)=C2CN3C(=O)N(CCc4ccccc4)C(=O)C3(Cc3ccc(C(F)(F)F)cc3)C=C21 (stereo not given) | 0.925 | -0.301 (inactive) | 0.561 | 0.306 | 0.581 | 2.1 | 0.014 | 0.764 | -1.06 | 0.702 |
| C=C(C)[C@@H]1CC=C(C(O)C2C=CC3C(=O)N(c4ccccc4)C(=O)C3N2Nc2ccc(C#N)cc2)CC1 (stereo not given in full) | 0.971 | 0.0421 (inactive) | 0.217 | 0.0963 | 0.643 | 2.46 | 0.429 | 1.31 | 0.355 | 1.16 |
| C=C[C@@H](OC)[C@H](OC(=O)Nc1ccc(SC)cc1)c1ccc(OCCO)cc1 | 0.687 | 0.0939 (inactive) | 0.23 | -0.101 | 0.361 | 1.89 | 0.35 | 1.34 | 0.207 | 0.89 |
| C=C(CCCC)C(=O)CC[C@@H](OC(=O)c1cccnc1)c1ccc(OCCO)cc1 | -0.409 | 0.97 (inactive) | -0.0144 | -0.0357 | 0.718 | 0.719 | 0.488 | 0.947 | 0.894 | 0.239 |
| COC(=O)[C@@]1(Cc2ccccc2)[C@H]2c3cc(C(=O)N4CCCC4)n(CCSCCO)c3C[C@H]2CN1C(=O)c1ccccc1 | 1.05 | -0.176 (inactive) | 0.543 | 0.187 | 0.841 | 3.57 | 1.22 | 1.12 | -0.997 | 0.554 |
| O=C1N[C@@H](Cc2ccccc2)C(=O)N2[C@@H]1C[C@@H](C(=O)O)[C@H]2c1ccc(O)cc1 | 0.145 | 0.84 (inactive) | 0.428 | 0.0712 | 0.757 | 1.33 | 0.341 | 0.754 | 1.1 | 1.01 |
| C=C(COC)/C(=C/C[C@@H](OC(C)=O)c1ccc(CO)o1)c1cc(C(=O)OC)ccc1OC | -0.418 | 0.615 (inactive) | -0.0647 | -0.133 | 0.579 | 0.694 | 0.662 | 0.246 | -0.228 | 0.581 |
| C=CCC(OC(C)=O)[C@@H]1[C@@H](N(Cc2ccc(-c3ccccc3)cc2)C(=O)c2ccc(C)cc2)c2cc(OCCCO)ccc2N1C(=O)Cc1ccc2ccccc2c1 (stereo not given in full) | 0.233 | -0.645 (inactive) | -0.0362 | -0.159 | -0.14 | 0.772 | -0.0769 | -0.106 | 0.248 | 0.202 |
| CCCNC(=O)[C@@]1(Sc2ccc(C)cc2)CC(=O)N(C(C)C)[C@@H]1c1ccc(CO)cc1I | -0.249 | 0.292 (inactive) | -0.219 | -0.163 | 0.771 | 1.22 | 0.846 | 0.58 | -2.46 | -0.818 |
| COCCOC(=O)N1C(=O)[C@@]2(c3cc(C#CCC(C(=O)OC)C(=O)OC)ccc31)[C@H](C(=O)NC[C@H](O)c1ccccc1)[C@H]1C(=O)O[C@H](c3ccccc3)[C@H](c3ccccc3)N1[C@@H]2c1ccc(O)cc1 | 0.661 | -0.0756 (inactive) | -0.0014 | -0.0974 | 0.614 | 1.67 | 0.243 | 0.378 | -0.769 | 0.708 |
| COC(=O)[C@@]1(Cc2ccc(F)cc2)[C@H]2c3cc(C(=O)N4CCCC4)n(C)c3C[C@H]2CN1C(=O)c1ccccc1 | 0.942 | 0.929 (inactive) | 0.49 | 0.295 | 0.76 | 3.32 | 1.01 | 1.31 | -1.04 | 0.683 |
| C=CCNC(=O)[C@H]1[C@@H]2C(=O)O[C@@H](c3ccccc3)[C@@H](c3ccccc3)N2[C@@H](c2ccc(OCCO)cc2)[C@]12C(=O)N(C(=O)OCCOC)c1ccc(C#Cc3ccc(OC)cc3)cc12 | 0.358 | -0.292 (inactive) | 0.154 | -0.0995 | 0.447 | 0.656 | 0.636 | 1.3 | 0.302 | 1.09 |

Reference: PubChem BioAssay
